Screens deposited in PubChem by National Center for Advancing Translational Sciences (NCATS).
FMDV inh = High Throughput Screening for Foot and Mouth Disease Virus Antivirals; FMDV antiviral cell-based qHTS; Potency, µM (highest dose often 57.9 µM), inactives show top-dose activity change, negative = inhibition, usual class: inhibitors; 410,000 tested, 1.2% active; calls by dose curve; tested in HEK293T cells; also: read-out not given here; potency is read from the fitted curve at half-maximal effect; nearly all actives have a fitted effect of over 45% in size
HCV inh = qHTS Assay for Inhibitors of Hepatitis C Virus (HCV) | Huh7.5.1 HCVcc-Cre infection, luciferase reporter, 44 h | Potency, µM (highest dose often 41.8 µM), for the others: at the highest dose activity change, negative = inhibition, usual class: inhibitors | 340,000 tested, 3.4% active | AID 651820, 2012; active = well fitted inhibition curve with a large enough effect; inconclusive = small, poorly fitted or top-dose-only effect, or another doubt; inactive = no such curve, though single readings can be large or run the other way; also: potency is read from the fitted curve at half-maximal effect
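Infectious HCV cell culture screen: compound-treated cells (1,000/well, pre-plated 4 h) are infected with HCVcc-Cre at roughly 0.5 moi and grown 44 h. Infection is quantified by luciferase signal after 15 min substrate incubation at room temperature.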
Vaccinia mCherry = qHTS for Stage-Specific Inhibitors of Vaccinia Orthopoxvirus: mCherry Reporter Primary qHTS. AID 720579, 2013. Vaccinia virus mCherry reporter infection, fluorescence. Potency, µM (doses to about 36.5 µM), for the others: at the top dose activity change, negative = inhibition, hits mostly inhibitors. 310,000 tested, 0.63% active; calls by dose curve; tested in A549 cells; also: potency is read from the fitted curve at half-maximal effect; nearly all actives have a fitted effect of over 35% in size
VACV Venus inh = qHTS for Stage-Specific Inhibitors of Vaccinia Orthopoxvirus: Venus Reporter Primary qHTS; 330,000 tested, 0.46% active; Vaccinia virus Venus reporter expression, fluorescence; AID 720580, 2013; Potency, µM (top dose mostly 36.5 µM), without a hit: at the highest dose activity change, negative = inhibition, hits mostly inhibitors; calls by dose curve; tested in A549 cells; also: potency is read from the fitted curve at half-maximal effect; nearly all actives have a fitted effect of over 30% in size
HCMV antiviral = qHTS Assay for inhibitors of the human cytomegalovirus (HCMV); activity change, negative = inhibition, % at 57.5 µM; 410,000 tested, 4.5% active; AID 1259415, 2018; HFF cells, HCMV-luciferase reporter, 72 h; stronger effect = lower value; in the data active = activity change below about -60%; inconclusive = no clear call, values can overlap the other calls; inactive = above about -39%
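After 16 h attachment at 37C, HFF cells received test compound and HCMV-luciferase (1 PFU/cell); reporter luminescence read 72 h later, data normalized against buffer-only and known inhibitor Salinomycin.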
An asterisk follows results filed as active; i = inactive; u = inconclusive; x = no result given; + = active, no number; ! = repeats disagree; [ ] = another dose, or the depositor's remark. In the library only some 7.3% were active in any assay of this set; here they are far more common. % is scaled to controls: 0 for no effect and ±100 for the full control effect.

SMILES	FMDV inh	HCV inh	Vaccinia mCherry	VACV Venus inh	HCMV antiviral
O=c1cc(O)c2sc(Nc3ccc(F)c(Cl)c3)nc2[nH]1	15.0%	u	3.8%	13.0%	-101.4*
Cc1cccn2c(=O)c(C(=O)NCc3cccc(F)c3)cnc12	8.3%	x	u	u	-13.6
Cc1cc(Cl)ccc1OCC(=O)Nc1ccccc1N1CCOCC1	28.2µM*	u	-24.0%	-27.3%	u
O=C1CCC[C@H]2[C@@H](Cc3ccccc3)[C@@H](NCC3CCCCC3)CC[C@]23CCCN13	x	x	x	x	12.8
Cc1ccc(NC(=O)c2cc(S(=O)(=O)N3CCOCC3)c(Cl)cc2Cl)cc1	25.1µM*	x	u	-29.4%	u
Cn1c2ccccc2c2cc(/C=N/NC(=O)c3cc(O)ccc3O)ccc21	20µM*	10µM*	-1.3%	u	16.0
CCOC(=O)c1ccc(NC(=O)c2cc3c(s2)CCC3)cc1	5.6%	7.94µM*	14.8%	1.9%	-5.3
Cc1cc(OCc2cc(C(=O)N(Cc3nccn3C)C(C)C)no2)cc(C)c1Cl	11.2%	11.2µM*	u	-24.3%	47.3
Cc1ccc(NS(=O)(=O)c2cc(NC(=O)c3ccc4c(c3)NC(=O)CS4)ccc2C)c(C)c1	u	11.2µM*	i	-11.9%	u
CN(CCCNC(=O)Cn1c(=O)c2cccn2c2ccccc21)Cc1ccccc1	0.0%	-7.6%	-14.2%[7.34 µM]	-2.4%[7.34 µM]	-88.3*
O=C(Nc1cc(-c2ccccc2)nn1C1CCCCC1)c1ccc(Cl)cc1	u	2.51µM*	i	-9.2%	-30.6
COc1ccccc1-c1ccnc(-n2ncc(C(=O)NCCc3cccnc3)c2C)n1	0.4%	x	-12.4%	3.9%	x
CCCCCn1c(=O)c(C(=O)Nc2cnccn2)c(O)c2ccccc21	-21.8%	8.91µM*	-7.0%	5.3%	u
CNc1nc(Cl)c(SC)c(N2CCOCC2)n1	-15.7%	0.891µM*	-2.9%	-18.0%	29.6
Cc1ccc(CN2C(=O)C3(SCC(=O)N3c3ccc(C)c(C)c3)c3ccccc32)cc1 (stereo unspecified)	u	x	-17.0%	-18.9%	u
Cc1nn2c(C)c(C(=O)NCc3ccco3)cnc2c1-c1ccccc1	-15.0%	x	-11.7%	-8.7%	-8.6
CCN(CC)c1cc2c(cc1F)c(=O)c(S(=O)(=O)c1cccc(C)c1)cn2C	5.0%	x	i	-13.7%	-64.1*
COc1cccc(CNC(=O)CN2c3cccc4cccc(c34)S2(=O)=O)c1	0.3%	-26.4%	i	-13.5%	-88.3*
Cc1cc(Cl)ccc1OCC(=O)NC(=S)Nc1ccccc1N1CCOCC1	9.6%	1.8%	-0.8%	-7.8%	63.2
CSc1ccccc1NC(=O)c1cc(S(=O)(=O)N(C)C)ccc1N1CCCC1	-24.6%	8.6%	-11.4%	-10.9%	-31.4
COc1ccccc1OC(C)C(=O)Nc1c(C(=O)c2ccc(Cl)cc2)oc2ccccc12 (stereo unspecified)	-8.7%	x	1.9%	-9.0%	4.7
COc1ccc(CCNc2oc(COc3ccccc3F)nc2C#N)cc1OC	-0.4%	u	i	-25.5%	-3.4
CN(C)S(=O)(=O)c1ccc(N2CCCC2)c(C(=O)Nc2ccccc2)c1	-19.3%	5.6%	-17.4%	-14.1%	-67.4*
CCC(=O)N1CCN(c2cc3c(cc2F)c(=O)c(C(=O)O)cn3CC)CC1	4.5%	7.4%	i	-5.4%	74.1
Cc1ccnn1CC(=O)N1CCOc2c(cc(-c3csc4ccccc34)cc2OC2CCOC2)C1 (stereo unspecified)	-0.4%	x	-7.0%	-1.7%	x
SMILES	FMDV inh	HCV inh	Vaccinia mCherry	VACV Venus inh	HCMV antiviral
CCCN1CNc2c(c(=O)[nH]c(=S)n2CCc2cccc(C)c2)C1	x	x	-9.5%	-10.6%	x
COc1cc(/C=C2\C[C@H]3[C@@H]4CC=C5C[C@@H](N6CCCC6)CC[C@]5(C)[C@H]4CC[C@]3(C)[C@H]2O)cc(OC)c1OC	-2.3%	7.08µM*	-10.0%	-9.4%	8.0
CCCNC(=O)c1cn(CC)c2cc(N3CCN(C(=O)c4ccco4)CC3)c(F)cc2c1=O	0.0%	10µM*	x	x	-36.1
CCSc1ncc(Cl)c(C(=O)Nc2ccc(S(=O)(=O)N(C)c3ccccc3)cc2)n1	-5.5%	x	-18.4%	-9.6%	-21.5
CSc1ccccc1NC(=O)CCS(=O)(=O)c1nc(-c2ccc3c(c2)OCO3)cc(C(F)(F)F)n1	u	x	-29.5%	-22.9%	-16.8
O=C(c1ccccc1)C(CN1CCCC1)c1ccccc1 (stereo unspecified)	3.55µM*	u	u	15.8µM*	-102.9*
COc1ccc(CN(C)CC(O)COC(c2ccccc2)c2ccccc2)c(OC)c1OC (stereo unspecified)	u	15.8µM*	u	-8.1%	-27.8
CC(=O)c1c(C)[nH]c(C(=O)Nc2ccc(Cl)c(S(=O)(=O)N3CCOCC3)c2)c1C	22.4µM*	u	u	-25.7%	93.8
COc1ccc(CNC(=O)CCc2nnc3n(CC(C)C)c(=O)c4ccccc4n23)cc1	-7.2%	x	i	-16.0%	7.4
COCC(C)n1c(C)cc(C(=O)CSc2nc(C)c(C)c(C)n2)c1C (stereo unspecified)	-16.1%	10µM*	x	x	u
COc1ccc(CCNc2oc(Cc3ccccc3)nc2C#N)cc1OC	14.1µM*	10µM*	-11.7%	-33.0%	-13.8
Cc1ccc(C(C(=O)NC(C)(C)C)N(CC2CCCO2)C(=O)c2csnn2)cc1 (stereo unspecified)	-3.6%	6.2%	i	-1.0%	-0.2
Cc1cc(S(=O)(=O)N2CCN(c3ccccc3F)CC2)ccc1-n1cnnn1	u	u	-28.1%	-28.1%	-77.2*
COc1cc(N(C)C)c(OC)cc1/C=C1\C=Cc2ccccc21	x	x	-15.4%	-4.5%	x
CCN(c1ccccc1)S(=O)(=O)c1ccc(Cl)c(NC(=O)Nc2ccc(Cl)cc2C#N)c1	0.0%	u	11.2µM*	10µM*	u
CCCCn1c(=O)c(C(=O)NCc2ccco2)c(O)c2ccccc21	-11.4%	14.1µM*	i	-8.7%	-32.7
COc1ccc(C(=O)C2CCCN(Cc3cccn3-c3ccc(Cl)cn3)C2)c(OC)c1 (stereo unspecified)	20µM*	8.91µM*	-16.4%	-27.9%	u
CCOc1ccc(OCC)c(NC(=O)c2csc3c2CCCC3)c1	-7.3%	x	-20.1%	-10.9%	-30.1
COc1ccc(-c2nnc(SCC(=O)N3CCOCC3)o2)cc1	85.3%	0.2%	x	-7.9%	103.5
COc1ccc(N2CCN(CCCNC(=O)c3cnn(-c4ccc(F)cc4)c3-n3cccc3)CC2)cc1	u	x	u	-28.0%	-16.7
CN(c1ccccc1)c1ccc(/C=C(\C#N)c2nnc3n2CCCCC3)cc1[N+](=O)[O-]	-8.3%	u	-6.0%	12.1%	-77.7*
